Assay results: paper PMC5913336, “True equilibrium measurement of transcription factor-DNA binding affinities using automated polarization microscopy”

Each sequence was assayed against T1, Br (Drosophila melanogaster, UniProt Q24206 697-775) (assay: FP; 33 mM phosphate pH 7.0, 90 mM NaCl, 0.01% Tween 20, 0.1 mM DTT, 0.5% agarose; room temperature). Details: tags: N-GST (pGEX-6P-1, kept); dsDNA, one strand shown.
T1 sequence: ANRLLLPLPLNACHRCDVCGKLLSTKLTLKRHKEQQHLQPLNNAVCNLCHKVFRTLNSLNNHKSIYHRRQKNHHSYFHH

Sequence | binding signal
GGAATTAGAAATC | 1.02 Kd / Kd of best base at the position
GGAATAAGAAAAC | > 1590 Kd / Kd of best base at the position
GGAAGTAGAAAAC | 40.3 Kd / Kd of best base at the position
GGAATTAGGAAAC | 2.63 Kd / Kd of best base at the position
GAAATTAGAAAAC | 2.08 Kd / Kd of best base at the position
GGAATTAGAGAAC | 2.43 Kd / Kd of best base at the position
GGCATTAGAAAAC | 2.73 Kd / Kd of best base at the position

These sequences were tested against T2, Hb (Drosophila melanogaster, UniProt P05084 225-364) in the same assay as above. Details: tags: N-GST (pGEX-6P-1, kept); dsDNA, one strand shown.
T2 sequence: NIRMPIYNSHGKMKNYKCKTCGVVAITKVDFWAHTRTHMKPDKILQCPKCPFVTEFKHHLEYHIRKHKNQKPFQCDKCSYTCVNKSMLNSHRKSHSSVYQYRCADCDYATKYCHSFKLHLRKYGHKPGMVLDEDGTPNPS

Sequence | binding signal | Kd
AGTTTTTTAGCC | 1.11 Kd / Kd of best base at the position | –
AGTTTGTTAGGC | 11.9 Kd / Kd of best base at the position | –
AGTTTTCTAGGC | 15 Kd / Kd of best base at the position | –
AGTTTTTTAGGT | 1.01 Kd / Kd of best base at the position | –
AGTTTTTTACGC | 1.61 Kd / Kd of best base at the position | –
AGTTTTTTATGC | 1.04 Kd / Kd of best base at the position | –
ATTTTTTTAGGC | 1.03 Kd / Kd of best base at the position | –
AGATTTTTAGGC | 3.22 Kd / Kd of best base at the position | –
AGTTGTTTAGGC | 9.25 Kd / Kd of best base at the position | –
AGTTTATTAGGC | 11 Kd / Kd of best base at the position | –
AGTTTCTTAGGC | 9.31 Kd / Kd of best base at the position | –
AGTTTTGTAGGC | 9.72 Kd / Kd of best base at the position | –
AGTTTTTTAGAC | 1.59 Kd / Kd of best base at the position | –
AGTTTTTTCGGC | 5.64 Kd / Kd of best base at the position | –
AGTTTTTCAGGC | 10.3 Kd / Kd of best base at the position | –
AGTCTTTTAGGC | 8.66 Kd / Kd of best base at the position | –

Sequence | binding signal | Kd
AGTTTTTTAGTC | 1.14 Kd / Kd of best base at the position | –
CGTTTTTTAGGC | 1.23 Kd / Kd of best base at the position | –
AGTTTTTTTGGC | 6.04 Kd / Kd of best base at the position | –
AGTTATTTAGGC | 10.2 Kd / Kd of best base at the position | –
AGTTTTTTGGGC | 6.22 Kd / Kd of best base at the position | –
ACTTTTTTAGGC | 1.03 Kd / Kd of best base at the position | –
AGGTTTTTAGGC | 1.26 Kd / Kd of best base at the position | –
AGTTTTTGAGGC | 8.32 Kd / Kd of best base at the position | –
TGTTTTTTAGGC | 1.1 Kd / Kd of best base at the position | –
AATTTTTTAGGC | 1.04 Kd / Kd of best base at the position | –
AGTTTTTTAGGA | 1.46 Kd / Kd of best base at the position | –
AGTTCTTTAGGC | 13.1 Kd / Kd of best base at the position | –
AGTATTTTAGGC | 8.15 Kd / Kd of best base at the position | –
AGTTTTTTAGGG | 1.25 Kd / Kd of best base at the position | –
AGCTTTTTAGGC | 2.23 Kd / Kd of best base at the position | –
AGTTTTTTAGGC | – | ~12.5 nM
